Compounds with a hit are over-represented: about 7.4% of the library has one in this group of screens.
NPC1 prom act: activates the NPC1 promoter; Huh7 NPC1 promoter luciferase reporter, 24 h; Potency, µM (series often up to 9.22 µM), inactives show at the top dose activation, actives largely listed as activators; hit rate 2.4% among 320,000; note: % of control where 0% means no effect; nearly all actives have a fitted effect of over 60% in size
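Luminescence read-out of NPC1 promoter-driven luciferase in stably transfected Huh7 cells; compounds delivered in DMSO and left 24 h at 37C, 5% CO2, qHTS titration format.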
FLuc modulator: inhibits or activates purified firefly luciferase, miR-21 counter-screen; hit rate 6.9% among 360,000; Potency, µM (highest dose often 57.5 µM), without a hit: at the highest dose activity change, negative = inhibition, usual class: inhibitors; AID 588342; purified FLuc, Km substrates, luminescence inhibition; P08659;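 note: plate controls were vehicle for no effect and reference inhibitor for full effect; nearly all actives have a fitted effect of over 55% in size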
Target sequence (P08659 whole entry, looked up): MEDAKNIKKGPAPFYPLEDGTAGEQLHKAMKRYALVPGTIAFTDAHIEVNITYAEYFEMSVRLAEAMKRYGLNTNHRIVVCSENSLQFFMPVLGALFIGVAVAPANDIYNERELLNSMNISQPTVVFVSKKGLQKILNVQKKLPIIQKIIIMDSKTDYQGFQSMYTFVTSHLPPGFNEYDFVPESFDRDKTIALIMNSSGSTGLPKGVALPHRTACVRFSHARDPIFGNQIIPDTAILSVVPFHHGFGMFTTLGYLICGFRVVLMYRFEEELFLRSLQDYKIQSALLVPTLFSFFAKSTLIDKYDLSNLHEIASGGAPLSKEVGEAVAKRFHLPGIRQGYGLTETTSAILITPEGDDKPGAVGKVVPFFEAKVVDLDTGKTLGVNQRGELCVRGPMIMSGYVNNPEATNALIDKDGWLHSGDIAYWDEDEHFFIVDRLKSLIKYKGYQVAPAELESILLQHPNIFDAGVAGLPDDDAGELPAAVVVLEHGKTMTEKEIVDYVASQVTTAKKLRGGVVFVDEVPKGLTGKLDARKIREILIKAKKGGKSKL
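Purified P. pyralis luciferase, 10 nM final, with Km-level 10 uM D-luciferin and 10 uM ATP in 50 mM Tris acetate pH 7.5, 10 mM Mg acetate, 0.01% Tween-20, 0.05% BSA; 6-point qHTS titration about 60 µM downward; luminescence read.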
Rab9 prom act: activates the Rab9 promoter; Potency, µM (highest dose often 9.22 µM), without a hit: top-dose activation, negative = inhibition, actives largely listed as activators; AID 485297; Huh7 Rab9 promoter-luciferase reporter, luminescence, 24 h; hit rate 2.8% among 320,000; note: % of control where 0% means no effect; nearly all actives have a fitted effect of over 60% in size
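Cell-based reporter: Huh7 stable for Rab9 promoter-driven luciferase, plated in reduced-serum medium with 10% FBS at 1500 cells/well, compound-treated 24 h at 37 °C, luminescence read after 10 min reagent.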
ELG1 genotox: genotoxicity induction in ELG1-luciferase HEK293T cells. HEK293T ELG1-luciferase reporter, luminescence, 16 h. hit rate 1.3% among 330,000. AID 504466. Potency, µM (doses to about 46 µM), without a hit: at the highest dose activity change, positive = activation, actives largely listed as activators; note: % of control where 0% means no effect; nearly all actives have a fitted effect of over 60% in size
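Luminescence read-out: rising ELG1-luciferase signal, reflecting elevated ELG1 protein under genetic stress, flags genotoxic compounds. Cells were treated for 16 hr at 37 °C before ONE-Glo detection.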
SMN2 splice enh: increases expression of the SMN2 splice variant; Potency, µM (top dose mostly 46.1 µM), without a hit: at the top dose activity change, positive = activation, hits mostly activators; HEK293 SMN2-luciferase splicing reporter, luminescence, 30-36 h; hit rate 2.8% among 210,000; note: % of control where 0% means no effect; nearly all actives have a fitted effect of over 55% in size
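HEK293 cells carry an SMN2 […]–luciferase reporter in which exon 7 inclusion puts luciferase in frame. Cells were plated 10-12 h before compound addition, then incubated 30-36 h at 37C. ONE-Glo luminescence was read; sodium butyrate at 4.5 mM final served as control.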
The depositor's hits bear a star; ? = inconclusive; / = no result shown; [ ] = remark or other dose. Calls come from the whole dose curve; as a rule, active = well fitted curve in the direction sought with a large enough effect; inconclusive = small, poorly fitted or top-dose-only effect, or another doubt; inactive = no such curve, though single readings can be large; an effect the other way counts as inactive or inconclusive. Potency is the fitted concentration of half-maximal effect.

SMILES	NPC1 prom act	FLuc modulator	Rab9 prom act	ELG1 genotox	SMN2 splice enh
O=C(Nc1ccc(Cl)cc1C(=O)Nc1ccncc1)c1ccco1	2%	-17%	8%	-12%	32µM*
Cn1cc(CN(C(=O)Nc2ccccc2)C2CCCCC2)c2ccccc21	/	-14%	/	/	-2%
COC(=O)c1ccc(COC(=O)c2cc3ccccc3oc2=O)cc1	3%	?	15%	6%	/
Cc1ccccc1N1CC(C(=O)Nc2ccncc2)CC1=O (configuration not stated)	11%	3%	-1%	-10%	/
CC(=O)N1/C(=C/c2ccc(N(C)C)cc2)C(=O)c2ccccc21	1%	17µM*	0%	-29%	-38%
CCSc1nc2c([nH]c3ccccc32)c(=O)n1-c1cccc(OC)c1	/	-13%	/	/	/
Cc1ccc(-c2ccc(NC(=O)C3C4C=CC(C4)C3C(=O)O)cc2)o1 (configuration not stated)	3.5µM*	15µM*	3.2µM*	15%	-28%
COc1ccc(-c2[nH]c3c(c2-c2c(-n4cccc4)n(C)c(=O)[nH]c2=O)c(=O)[nH]c(=O)n3C)cc1F	/	-2%	/	/	/
CCn1c(NC(=O)c2ccccc2)nc2ccccc21	27%	17µM*	?	12%	/
COc1cc(C(=O)OC2CC3CCC2(C)C3(C)C)ccc1OC(C)=O (configuration not stated)	4%	?	21%	13%	/
O=C(Nc1ccccc1Cl)c1cc2ccccc2o/c1=N\O	3.2µM*	2.1µM*	2.5µM*	16µM*	/
CC(OC(=O)c1cc2c(s1)CCCCC2)C(=O)NC(N)=O (configuration not stated)	3%	24µM*	2%	-5%	0%
Cc1ccc(C(=O)NCC(=O)OCC(=O)c2cc(C)n(Cc3ccco3)c2C)cc1	-1%	24µM*	-3%	6%	/
Cc1cc(OCC(F)(F)C(F)(F)C(F)(F)C(F)F)nc(N)n1	-5%	17µM*	-5%	5%	5%
Fc1ccc(CSc2nncn3c2cc2occc23)c(Cl)c1	/	-12%	/	/	/
CCc1sc(C(=O)Nc2cccc(C(C)=O)c2)cc1C	27%	11µM*	?	16%	?
O=[N+]([O-])c1ccc(NCCCNS(=O)(=O)c2ccc(Cl)cc2)c(Cl)c1	1%	-1%	-5%	-10%	-17%
O=C(COC(=O)C12CC3CC(CC(O)(C3)C1)C2)Nc1ccccc1OC(F)F	7%	?	-4%	-1%	18%
CC(C)c1ccc(/C=N/NC(=O)CCNC(=O)c2ccccc2)cc1	?	8.5µM*	?	23%	/
Cc1ccc(NC(=O)c2ccc3c(c2)OCCO3)cc1S(=O)(=O)Nc1cccc(Cl)c1	13%	17µM*	16%	-4%	/
Cc1oc(-c2ccccc2)cc1C(=O)Nc1cccc(/C=C\C(=O)O)c1	-4%	15µM*	1%	-1%	/
Oc1ccccc1Cc1c(O)ccc2ccccc12	1%	5%	-3%	0%	/
Cc1ccc(NC(=O)c2cc3ccccc3oc2=N)cc1	0.45µM*	0.19µM*	0.71µM*	?	/
O=C(O)c1ccc(/C=N/NC(=O)c2cc3c(ccc4ccccc43)o2)cc1	-2%	6µM*	11%	0%	/
COc1cc(-c2ccc(N=C=O)c(OC)c2)ccc1N=C=O	/	/	/	/	-10%
SMILES	NPC1 prom act	FLuc modulator	Rab9 prom act	ELG1 genotox	SMN2 splice enh
Cc1c(C(c2ccc(F)cc2)c2c(C)n(C)n(-c3ccccc3)c2=O)c(=O)n(-c2ccccc2)n1C	-5%	1%	2%	-1%	/
COC(=O)c1ccccc1NC(=O)c1cc(CN2CCCC2)on1	/	8%	/	/	/
CNc1cnn(-c2ccc(C)cc2)c(=O)c1Cl	1.6µM*	13µM*	3.2µM*	?	11µM*
Cc1cc(C2=NNC(=NC3CC3)SC2)c(C)n1-c1c(C)n(C)n(-c2ccccc2)c1=O	6%	-6%	-12%	-3%	-4%
O=C(NCCCO)c1ccc2[nH]c3ccccc3c2c1	1%	24µM*	1%	11%	12%
CC(C)NC(=O)c1[nH]nc2c1CCc1ccccc1-2	?	19µM*	3.5µM*	?	/
COCCn1c(C)cc(C(=O)COC(=O)c2ccc(S(=O)(=O)N(C)C)cc2)c1C	/	/	/	4%	/
Cc1ccc(C)c(S(=O)(=O)N2CCN(CC(=O)NC(C)c3ccccc3)CC2)c1 (configuration not stated)	0%[1.84 µM]	10%	-3%	1%	/
O=C1CCC2S/C(=C/Nc3ccc(C(F)(F)F)cc3)C(=O)N12 (configuration not stated)	-30%	15µM*	-38%	-13%	-80%
c1ccc(CCNCc2ccco2)nc1	/	/	/	/	-16%[9.22 µM]
Cc1ncc([N+](=O)[O-])n1Cc1ccc(F)cc1	-4%	1%	-5%	-1%	-4%
COc1ccc(CCNC(=O)CCOc2ccc(C)cc2)cc1OC	-8%	5%	0%	3%	/
Cc1cc(C(=O)NNC(=S)NCC(C)C)no1	1%	0%	1%	-4%	-11%
CC1=NOC(=O)/C1=C/c1ccc(N(C)C)cc1	-1%	7.6µM*	1%	6%	/
O=C(CCNC(=O)c1ccccc1)Nc1ccc(S(=O)(=O)Nc2ncccn2)cc1	/	/	/	1%	/
N/C(=N\O)C1COc2ccccc2O1 (configuration not stated)	-7%	-1%	-3%	6%	-12%
Cc1ccc(OCC(=O)NCC2(N3CCN(C)CC3)CCCCC2)cc1C	/	-1%	/	/	/
COc1ccc2c(c1)CC/C(=C/c1ccncc1)C2=O	-2%	13µM*	-14%	0%	-58%
Oc1ccc(Br)cc1-c1cc(-c2ccccc2F)[nH]n1	-5%	-2%[2.3 µM]	-1%	0%	?
COc1ccccc1NC(=O)COC(=O)/C=C/c1ccc2c(c1)OCO2	11%	11µM*	12%	?	-1%
CCOc1ccc(S(=O)(=O)N(CC(=O)Nc2ccc(OC)c(Cl)c2)c2ccccc2)cc1	/	0%	/	/	4%
CN(C)c1ccc(C(=O)/C=C/c2ccco2)cc1	3.2µM*	0.38µM*	2.8µM*	?	13µM*
CCCCCn1nc(C)c(/C=N\NC(=O)c2cc(C)oc2C)c1C	13%	19µM*	12%	2%	5%
CCC(CC)C(=O)Nc1nnc(SCc2cc(=O)n3cccc(C)c3n2)s1	/	-14%	/	/	/
COc1ccc(NC(=O)NC2CCCCCCC2)c(OC)c1	1%	?	17%	13%	/
SMILES	NPC1 prom act	FLuc modulator	Rab9 prom act	ELG1 genotox	SMN2 splice enh
O=C(NCCc1ccccc1)c1ccc(Br)o1	?	?	4µM*	?	28%
CCOc1ccc(C(=O)Nc2nc3ccccc3[nH]2)cc1OCC	9%	?	21%	-7%	-39%
O=C(Nc1sc2c(c1C(=O)O)CCC2)c1cccs1	17%	17µM*	28%	8%	?
O=C(O)c1ccc(NC(=O)c2ccccc2NC(=O)c2ccccc2Br)cc1	0%	17µM*	1%	5%	/
O=C(Nc1ccccc1)Nc1sccc1-c1nc2ccccc2s1	10%	15µM*	-3%	-1%	/
Cc1noc(-c2ccc(-c3noc(-c4ccc(Cl)cc4)n3)cc2)n1	/	0%	/	/	/

From PubChem BioAssay
